Assay in all cases: DAPPL (digital affinity profiling via proximity ligation, sequencing); 10 mM Tris-HCl pH 7.5, 50 mM NaCl, 1 mM DTT, 4% glycerol, room temperature, 30 min; GST-TFs on glutathione beads, 16-mer random dsDNA library, 0.1% formaldehyde crosslink after washing; high values mean tight binding
Details in all cases: protein: recombinant; tags: N-terminal GST; dsDNA, one strand shown

One assay deals with T1, FLI1 (Homo sapiens, UniProt Q01543 1-452).
T1 sequence: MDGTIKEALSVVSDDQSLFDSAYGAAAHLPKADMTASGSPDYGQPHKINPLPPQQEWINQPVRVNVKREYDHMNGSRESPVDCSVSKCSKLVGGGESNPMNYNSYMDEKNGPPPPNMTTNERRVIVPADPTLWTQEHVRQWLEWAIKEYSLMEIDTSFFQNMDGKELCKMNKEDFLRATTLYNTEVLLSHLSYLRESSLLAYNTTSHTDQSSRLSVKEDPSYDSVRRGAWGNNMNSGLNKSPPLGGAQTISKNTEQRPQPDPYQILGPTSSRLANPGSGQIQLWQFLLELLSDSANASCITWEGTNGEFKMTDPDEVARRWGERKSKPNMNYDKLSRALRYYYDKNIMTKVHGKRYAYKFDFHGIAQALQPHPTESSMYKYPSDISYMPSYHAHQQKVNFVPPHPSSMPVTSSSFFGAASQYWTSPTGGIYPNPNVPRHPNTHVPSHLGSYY
Summed up:
(§1)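 Pools were built from human transcription factors expressed in yeast as GST fusions, captured on glutathione beads and DNA-barcoded, along with a tag-only sample. Incubation with 200 nmole of a 16-mer random double-stranded DNA library lasted 30 min at room temperature in Tris/NaCl/DTT/glycerol buffer, and was followed by washing, 0.1% formaldehyde crosslinking, proximity ligation, PCR amplification and Illumina NextSeq500 sequencing. Binding signal is the quotient of each hexamer's read frequency for a factor and its frequency for the tag-only sample.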

The target of another assay is T2, EHF (Homo sapiens, UniProt Q9NZC4 1-300).
T2 sequence: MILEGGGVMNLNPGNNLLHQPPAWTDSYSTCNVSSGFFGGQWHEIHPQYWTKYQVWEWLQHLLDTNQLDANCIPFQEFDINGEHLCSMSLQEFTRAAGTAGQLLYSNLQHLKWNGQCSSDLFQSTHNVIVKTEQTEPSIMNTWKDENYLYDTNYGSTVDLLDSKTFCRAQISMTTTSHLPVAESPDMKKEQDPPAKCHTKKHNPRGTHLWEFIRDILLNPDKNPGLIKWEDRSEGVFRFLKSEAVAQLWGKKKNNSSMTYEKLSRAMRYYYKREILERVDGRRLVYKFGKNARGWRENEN
Summed up:
as §1

The next assay addresses SPI1 (Homo sapiens, UniProt P17947 1-270). In short, it runs like this:
as §1

The next assay has as its target T3, FEV (Homo sapiens, UniProt Q99581 1-238).
T3 sequence: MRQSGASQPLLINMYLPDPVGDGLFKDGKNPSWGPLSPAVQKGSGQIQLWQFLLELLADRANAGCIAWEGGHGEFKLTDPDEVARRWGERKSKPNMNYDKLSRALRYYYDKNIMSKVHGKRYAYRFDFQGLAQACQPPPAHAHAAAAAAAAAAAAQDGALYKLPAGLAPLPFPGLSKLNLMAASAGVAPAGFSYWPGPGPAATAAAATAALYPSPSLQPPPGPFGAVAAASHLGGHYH
In short, it runs like this: as §1

A further assay addresses ETV5 (Homo sapiens, UniProt P41161 1-510). In short, it runs like this:
as §1

For another assay, the target named is T4, SPIC (Homo sapiens, UniProt Q8N5J4 1-248).
T4 sequence: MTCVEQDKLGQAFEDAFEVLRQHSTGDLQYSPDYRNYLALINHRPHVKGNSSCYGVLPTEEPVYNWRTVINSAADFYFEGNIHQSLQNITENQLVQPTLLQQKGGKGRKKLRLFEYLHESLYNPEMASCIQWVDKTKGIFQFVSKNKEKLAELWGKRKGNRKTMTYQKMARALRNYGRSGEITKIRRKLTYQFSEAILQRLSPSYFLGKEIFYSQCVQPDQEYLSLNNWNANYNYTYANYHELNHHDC
Summed up:
as §1

A further assay addresses ETV6 (Homo sapiens, UniProt P41212 1-452). In short, it runs like this: as §1
The target of another assay is T5, ELK1 (Homo sapiens, UniProt P19419 1-428).
T5 sequence: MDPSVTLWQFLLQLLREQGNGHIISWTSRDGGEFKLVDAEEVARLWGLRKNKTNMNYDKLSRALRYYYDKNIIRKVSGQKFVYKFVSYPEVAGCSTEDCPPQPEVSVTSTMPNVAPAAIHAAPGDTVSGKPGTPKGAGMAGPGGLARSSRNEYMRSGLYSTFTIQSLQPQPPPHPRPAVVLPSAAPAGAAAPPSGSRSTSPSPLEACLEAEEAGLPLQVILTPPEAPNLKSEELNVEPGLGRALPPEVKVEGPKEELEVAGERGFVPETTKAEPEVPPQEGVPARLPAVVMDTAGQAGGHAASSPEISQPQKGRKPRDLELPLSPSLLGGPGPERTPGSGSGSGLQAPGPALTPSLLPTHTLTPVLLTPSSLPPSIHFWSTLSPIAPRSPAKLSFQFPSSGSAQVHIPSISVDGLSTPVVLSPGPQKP
In short, it runs like this:
as §1

The target in the next assay is T6, GABPA (Homo sapiens, UniProt Q06546 1-454).
T6 sequence: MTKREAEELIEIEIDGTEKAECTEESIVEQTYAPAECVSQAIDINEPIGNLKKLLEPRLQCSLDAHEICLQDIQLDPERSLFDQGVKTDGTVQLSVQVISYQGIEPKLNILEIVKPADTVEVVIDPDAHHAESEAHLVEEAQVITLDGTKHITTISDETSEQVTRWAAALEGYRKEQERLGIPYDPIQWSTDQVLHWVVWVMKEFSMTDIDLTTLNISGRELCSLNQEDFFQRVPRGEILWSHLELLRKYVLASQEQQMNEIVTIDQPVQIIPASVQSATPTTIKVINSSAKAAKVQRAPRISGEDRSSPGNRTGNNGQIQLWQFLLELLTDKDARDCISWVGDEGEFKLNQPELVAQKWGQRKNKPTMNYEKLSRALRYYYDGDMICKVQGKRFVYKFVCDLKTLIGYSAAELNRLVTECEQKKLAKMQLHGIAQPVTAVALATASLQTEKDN
In short, it runs like this: as §1

Another assay concerns the target T7, ERG (Homo sapiens, UniProt P11308 1-479).
T7 sequence: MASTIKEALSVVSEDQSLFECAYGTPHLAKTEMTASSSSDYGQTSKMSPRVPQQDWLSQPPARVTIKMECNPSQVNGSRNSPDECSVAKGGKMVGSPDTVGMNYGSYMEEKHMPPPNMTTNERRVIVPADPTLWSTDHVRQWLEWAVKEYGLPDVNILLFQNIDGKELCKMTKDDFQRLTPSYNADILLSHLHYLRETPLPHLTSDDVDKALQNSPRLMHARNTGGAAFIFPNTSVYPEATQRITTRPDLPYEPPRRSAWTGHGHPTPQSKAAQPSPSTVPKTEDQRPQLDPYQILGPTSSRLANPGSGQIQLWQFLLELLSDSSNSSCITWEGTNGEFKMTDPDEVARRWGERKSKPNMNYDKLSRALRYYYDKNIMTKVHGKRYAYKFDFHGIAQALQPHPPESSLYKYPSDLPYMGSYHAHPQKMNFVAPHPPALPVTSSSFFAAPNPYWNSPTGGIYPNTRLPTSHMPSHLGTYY
Summed up: as §1

In a further assay the target is ELF1 (Homo sapiens, UniProt P32519 1-619). Summed up:
as §1

Another assay addresses T8, ETV3L (Homo sapiens, UniProt Q6ZN32 1-361).
T8 sequence: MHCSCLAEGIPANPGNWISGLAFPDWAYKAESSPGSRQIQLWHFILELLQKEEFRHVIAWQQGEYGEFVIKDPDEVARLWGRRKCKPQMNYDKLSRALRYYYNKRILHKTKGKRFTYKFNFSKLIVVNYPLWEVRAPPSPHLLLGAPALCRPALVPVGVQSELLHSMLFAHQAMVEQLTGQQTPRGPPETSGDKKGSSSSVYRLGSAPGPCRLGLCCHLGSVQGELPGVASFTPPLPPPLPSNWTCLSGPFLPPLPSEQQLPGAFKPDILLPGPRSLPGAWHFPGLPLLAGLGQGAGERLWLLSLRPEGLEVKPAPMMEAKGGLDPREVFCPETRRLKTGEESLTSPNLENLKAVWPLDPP
Summed up:
as §1

The target of a further assay is T9, ETS2 (Homo sapiens, UniProt P15036 1-469).
T9 sequence: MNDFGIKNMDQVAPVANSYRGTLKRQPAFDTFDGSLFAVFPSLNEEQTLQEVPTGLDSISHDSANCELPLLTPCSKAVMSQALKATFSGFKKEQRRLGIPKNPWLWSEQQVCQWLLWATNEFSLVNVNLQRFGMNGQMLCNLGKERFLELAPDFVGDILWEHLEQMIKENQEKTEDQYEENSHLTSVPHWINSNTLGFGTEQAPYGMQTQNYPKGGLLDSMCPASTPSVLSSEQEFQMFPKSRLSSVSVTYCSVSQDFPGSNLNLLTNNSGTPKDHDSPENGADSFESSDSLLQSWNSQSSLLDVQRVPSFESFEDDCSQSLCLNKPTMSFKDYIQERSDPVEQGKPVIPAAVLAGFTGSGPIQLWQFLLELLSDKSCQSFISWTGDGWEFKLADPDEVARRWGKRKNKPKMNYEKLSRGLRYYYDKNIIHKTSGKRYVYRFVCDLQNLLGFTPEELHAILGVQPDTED
In short, it runs like this: as §1

The next assay addresses T10, ELF5 (Homo sapiens, UniProt Q9UKW6-2 1-255).
T10 sequence: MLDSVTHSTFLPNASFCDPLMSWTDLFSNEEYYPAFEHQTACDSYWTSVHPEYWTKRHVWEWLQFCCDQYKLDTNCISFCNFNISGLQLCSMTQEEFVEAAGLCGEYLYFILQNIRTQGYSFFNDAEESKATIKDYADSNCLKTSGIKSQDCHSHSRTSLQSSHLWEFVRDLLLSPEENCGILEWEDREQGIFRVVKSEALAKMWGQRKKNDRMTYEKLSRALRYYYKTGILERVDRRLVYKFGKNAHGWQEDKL
In short, it runs like this: as §1

A further assay addresses T11, ETV3 (Homo sapiens, UniProt P41162-2 1-143).
T11 sequence: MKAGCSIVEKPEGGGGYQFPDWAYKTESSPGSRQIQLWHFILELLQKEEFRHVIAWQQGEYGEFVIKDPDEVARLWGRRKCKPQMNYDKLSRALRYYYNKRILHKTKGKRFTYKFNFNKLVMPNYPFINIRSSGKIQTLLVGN
In short, it runs like this: as §1

A further assay addresses T12, ELK3 (Homo sapiens, UniProt P41970 1-407).
T12 sequence: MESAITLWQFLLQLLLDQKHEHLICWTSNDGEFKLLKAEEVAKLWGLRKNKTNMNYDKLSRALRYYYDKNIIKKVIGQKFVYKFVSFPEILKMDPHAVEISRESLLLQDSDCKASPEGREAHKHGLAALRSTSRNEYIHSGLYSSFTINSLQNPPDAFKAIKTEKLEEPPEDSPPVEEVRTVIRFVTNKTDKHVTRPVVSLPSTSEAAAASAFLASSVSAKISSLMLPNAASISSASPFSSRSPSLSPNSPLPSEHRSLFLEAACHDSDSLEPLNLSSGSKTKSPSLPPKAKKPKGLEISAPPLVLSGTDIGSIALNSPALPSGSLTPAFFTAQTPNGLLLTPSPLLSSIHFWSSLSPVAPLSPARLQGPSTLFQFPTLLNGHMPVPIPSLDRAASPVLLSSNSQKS
Summed up: as §1

In another assay the target is ETV1 (Homo sapiens, UniProt P50549 1-477). In short, it runs like this: as §1
Sequence of ETV1 (P50549 whole entry): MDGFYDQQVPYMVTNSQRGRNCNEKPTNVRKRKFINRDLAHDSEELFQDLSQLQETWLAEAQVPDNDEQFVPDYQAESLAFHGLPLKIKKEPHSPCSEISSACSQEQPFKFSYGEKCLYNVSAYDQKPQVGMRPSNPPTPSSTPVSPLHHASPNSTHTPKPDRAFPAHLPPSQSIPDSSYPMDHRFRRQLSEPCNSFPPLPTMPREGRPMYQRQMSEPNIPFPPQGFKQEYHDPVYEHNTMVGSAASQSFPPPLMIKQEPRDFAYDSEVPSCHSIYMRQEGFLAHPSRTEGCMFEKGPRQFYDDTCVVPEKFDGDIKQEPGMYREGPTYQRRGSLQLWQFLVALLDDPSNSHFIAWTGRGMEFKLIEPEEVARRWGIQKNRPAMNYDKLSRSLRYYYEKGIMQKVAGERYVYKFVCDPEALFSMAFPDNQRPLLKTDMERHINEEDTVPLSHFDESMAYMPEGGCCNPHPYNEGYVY

Sequence of ETV5 (P41161 whole entry): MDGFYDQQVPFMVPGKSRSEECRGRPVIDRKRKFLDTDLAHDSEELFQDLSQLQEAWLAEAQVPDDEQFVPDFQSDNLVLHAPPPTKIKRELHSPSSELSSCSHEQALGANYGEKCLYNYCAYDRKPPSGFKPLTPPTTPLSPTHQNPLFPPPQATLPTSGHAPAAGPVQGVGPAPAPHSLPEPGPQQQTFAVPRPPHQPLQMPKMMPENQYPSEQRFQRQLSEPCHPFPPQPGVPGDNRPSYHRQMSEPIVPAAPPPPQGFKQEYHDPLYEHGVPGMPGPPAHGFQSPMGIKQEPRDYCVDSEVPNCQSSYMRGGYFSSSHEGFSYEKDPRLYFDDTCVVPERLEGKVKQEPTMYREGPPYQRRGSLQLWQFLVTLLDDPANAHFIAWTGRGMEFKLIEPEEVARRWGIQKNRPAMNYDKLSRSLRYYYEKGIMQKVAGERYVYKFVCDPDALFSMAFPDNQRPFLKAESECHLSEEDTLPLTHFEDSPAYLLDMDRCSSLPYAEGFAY
Sequence of ELF1 (P32519 whole entry): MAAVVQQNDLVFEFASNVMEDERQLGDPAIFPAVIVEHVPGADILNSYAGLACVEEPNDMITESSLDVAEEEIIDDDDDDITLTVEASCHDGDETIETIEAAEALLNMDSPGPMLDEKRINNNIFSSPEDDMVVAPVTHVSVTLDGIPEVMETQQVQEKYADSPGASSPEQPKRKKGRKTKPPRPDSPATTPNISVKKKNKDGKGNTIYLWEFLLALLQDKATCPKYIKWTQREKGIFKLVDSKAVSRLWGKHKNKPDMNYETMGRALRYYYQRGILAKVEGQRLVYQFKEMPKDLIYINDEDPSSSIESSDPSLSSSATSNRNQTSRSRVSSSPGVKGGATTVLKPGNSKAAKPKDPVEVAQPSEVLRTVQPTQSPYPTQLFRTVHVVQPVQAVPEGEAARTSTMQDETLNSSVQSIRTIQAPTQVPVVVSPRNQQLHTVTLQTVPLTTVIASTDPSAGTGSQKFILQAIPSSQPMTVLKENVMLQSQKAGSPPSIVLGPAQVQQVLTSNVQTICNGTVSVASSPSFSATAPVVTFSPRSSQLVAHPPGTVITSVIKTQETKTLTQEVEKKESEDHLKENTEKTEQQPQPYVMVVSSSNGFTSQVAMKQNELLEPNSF
Sequence of ETV6 (P41212 whole entry): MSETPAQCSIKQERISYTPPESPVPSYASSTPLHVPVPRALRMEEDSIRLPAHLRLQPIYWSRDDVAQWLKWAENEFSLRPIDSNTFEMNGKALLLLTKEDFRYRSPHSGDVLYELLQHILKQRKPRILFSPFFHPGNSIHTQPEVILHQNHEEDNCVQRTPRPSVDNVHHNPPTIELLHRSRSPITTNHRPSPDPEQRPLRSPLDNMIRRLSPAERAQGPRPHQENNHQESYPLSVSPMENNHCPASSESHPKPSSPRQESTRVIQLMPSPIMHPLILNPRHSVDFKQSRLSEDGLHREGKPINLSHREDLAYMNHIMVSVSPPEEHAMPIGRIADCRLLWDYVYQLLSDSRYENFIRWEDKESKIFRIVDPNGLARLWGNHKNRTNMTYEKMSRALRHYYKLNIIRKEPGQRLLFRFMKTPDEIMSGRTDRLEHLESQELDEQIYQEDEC

Consider AGTGTA, for which the binding signal in the assay with FLI1 was 1.03 fold enrichment (6-mer frequency, TF over GST control); with EHF, 1.02 fold enrichment (6-mer frequency, TF over GST control); with SPI1, 1.24 fold enrichment (6-mer frequency, TF over GST control); with FEV it was 1.01 fold enrichment (6-mer frequency, TF over GST control); in the assay with ETV5 it was 1.05 fold enrichment (6-mer frequency, TF over GST control); with SPIC it was 1.19 fold enrichment (6-mer frequency, TF over GST control). For the same sequence, in the assay with ETV6, the binding signal was 1.03 fold enrichment (6-mer frequency, TF over GST control).
Consider ACTAGG, for which the binding signal was 1.03 fold enrichment (6-mer frequency, TF over GST control) in the assay with FLI1; 1.1 fold enrichment (6-mer frequency, TF over GST control) with ELK1; 1.09 fold enrichment (6-mer frequency, TF over GST control) in the assay with GABPA; 1.03 fold enrichment (6-mer frequency, TF over GST control) with ERG; 1.08 fold enrichment (6-mer frequency, TF over GST control) with ELF1; 1.04 fold enrichment (6-mer frequency, TF over GST control) in the assay with EHF. Moreover, the binding signal in the assay with SPI1 was 1.07 fold enrichment (6-mer frequency, TF over GST control); with FEV, 1.02 fold enrichment (6-mer frequency, TF over GST control); in the assay with ETV5, 1.03 fold enrichment (6-mer frequency, TF over GST control); with SPIC, 1.21 fold enrichment (6-mer frequency, TF over GST control); with ETV3L, 1.04 fold enrichment (6-mer frequency, TF over GST control); with ETS2, 1.08 fold enrichment (6-mer frequency, TF over GST control). Moreover, the binding signal with ELF5 was 1 fold enrichment (6-mer frequency, TF over GST control); with ETV3 it was 1.03 fold enrichment (6-mer frequency, TF over GST control).
For the sequence ACTGTA, the binding signal in the assay with FLI1 is 1 fold enrichment (6-mer frequency, TF over GST control); with ELK1 it was 1.09 fold enrichment (6-mer frequency, TF over GST control); with GABPA, 1.03 fold enrichment (6-mer frequency, TF over GST control); with ELF1 it was 1.08 fold enrichment (6-mer frequency, TF over GST control); with EHF it was 1.11 fold enrichment (6-mer frequency, TF over GST control); with SPI1 it was 1.09 fold enrichment (6-mer frequency, TF over GST control). Moreover, the binding signal was 1.04 fold enrichment (6-mer frequency, TF over GST control) with ELK3; 1 fold enrichment (6-mer frequency, TF over GST control) in the assay with FEV; 1.08 fold enrichment (6-mer frequency, TF over GST control) in the assay with ETV5; 1.24 fold enrichment (6-mer frequency, TF over GST control) with SPIC; 1.02 fold enrichment (6-mer frequency, TF over GST control) with ETV1; 1.01 fold enrichment (6-mer frequency, TF over GST control) with ETV3L. Also, the binding signal was 1.07 fold enrichment (6-mer frequency, TF over GST control) with ELF5; 1 fold enrichment (6-mer frequency, TF over GST control) with ETV3; 1.03 fold enrichment (6-mer frequency, TF over GST control) in the assay with ETV6.
